PubChem BioAssay (NCI)
About 79,000 compounds went through this panel and 15% of them were active in at least one assay; those are over-represented in the sample as a whole. No stated cut-off is given here; in the data, active means growth inhibition above about 70%; inactive means the rest.

Tests used:
[1] = NCI Yeast Anticancer Drug Screen. Data for the rad50 strain (AID 155);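 further: 0% = growth of vehicle-only cultures of the same strain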; settings: S. cerevisiae rad50 strain growth inhibition; at 50.0 µM; active compounds read high
In short: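 Growth of the mutant yeast was measured after compound exposure and referenced to vehicle-treated cultures.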

[2] = NCI Yeast Anticancer Drug Screen. Data for the mec2-1 strain (AID 157); settings: S. cerevisiae mec2-1 strain, at 50.0 µM, active compounds read high
In short: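 Using mec2-1 yeast: add compound, measure growth, express inhibition versus vehicle-treated cultures.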

[3] = NCI Yeast Anticancer Drug Screen. Data for the sgs1 mgt1 strain (AID 161);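 further: 0% = growth of cultures given vehicle only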; settings: S. cerevisiae sgs1 mgt1 strain, at 50.0 µM, active compounds read high
In short: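 Compounds are added to genetically altered yeast, and growth is compared with cultures given vehicle alone to give percent inhibition.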

[4] = NCI Yeast Anticancer Drug Screen. Data for the cln2 rad14 strain (AID 165);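 further: 0% = growth equal to vehicle treated cultures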; settings: S. cerevisiae cln2 rad14 strain, at 50.0 µM, active compounds read high
In short: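 Yeast strain cln2 rad14, bearing defects in cell cycle control and DNA repair, serves as the test system; values reflect growth inhibition compared with vehicle.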

[5] = NCI Yeast Anticancer Drug Screen. Data for the bub3 strain (AID 167); settings: S. cerevisiae bub3 mutant strain, at 50.0 µM, active compounds read high
In short: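 Whole-cell yeast assay. The mutant strain was incubated with compounds, and growth inhibition was determined by comparison with vehicle-treated cells.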

[6] = NCI Yeast Anticancer Drug Screen. Data for the mlh1 rad18 strain (AID 175); settings: S. cerevisiae mlh1 rad18 strain growth inhibition; at 50.0 µM; active compounds read high
In short: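 Steps: expose repair-defective yeast to compound; measure growth; express inhibition against vehicle-treated controls.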

Measured: growth inhibition

Cc1ccc(O)c(C=O)c1
inactive: [1] -31.1% | [2] -42.1% | [3] -7.65% | [4] 11.7% | [5] -25.7% | [6] -6.8%

O=C1c2ccccc2C(=O)N1CNc1cccc(NCN2C(=O)c3ccccc3C2=O)n1
inactive: [1] -35.8% | [2] -22.1% | [3] -23.1% | [4] 13.4% | [5] -6.5% | [6] -34.8%

CCC(C)OC(=O)/C(Br)=C1/OC(=O)c2ccccc2-c2ccccc21 (stereo unspecified)
inactive: [1] -1.55% | [2] -15.8% | [3] -0.35% | [4] -13.4% | [5] -42.5% | [6] -7.2%

C#CCN(Cc1ccc2nc(-c3ccccc3)c(N)nc2c1)c1cc(OC)c(OC)c(OC)c1
inactive: [1] -0.75% | [2] 5.25% | [3] 31.8% | [4] 16.1% | [5] 14.7% | [6] 30.1%

Cc1nc(C)c(C(=O)NNC(N)=S)cc1C(=O)NNC(N)=S
inactive: [1] -10.2% | [2] -16.6% | [3] 0.95% | [4] -5.6% | [5] -27.6% | [6] -8.9%

O=C1c2ccccc2C(=O)N1CCn1nc(-c2ccccc2)cc(-c2ccccc2)c1=O
inactive: [1] 1.85% | [2] -2.35% | [3] -25.5% | [4] 7.9% | [5] 39% | [6] -8.6%

CN(N)c1cc(=O)n(C)c(=O)n1C
inactive: [1] -1.35% | [2] -1.2% | [3] -10.7% | [4] -45.1% | [5] -3.05% | [6] 15.6%

NNS(=O)(=O)c1ccc(/C=C2\NC(=O)NC2=O)cc1
inactive: [1] -4.45% | [2] 1.5% | [3] -17.2% | [4] 13.2% | [5] -26.4% | [6] 23.9%

NC(=O)N/N=C(\Cc1nc2ccc(Cl)cc2[nH]c1=O)C(=O)Nc1ccc(Cl)cc1Cl
inactive: [1] 11.9% | [2] 11.8% | [3] 7.2% | [4] -30.1% | [5] -0.85% | [6] 15.2%

C=C(CO)CC(CC(=C)CCS(=O)(=O)c1ccccc1)S(=O)(=O)c1ccccc1 (stereo unspecified)
inactive: [1] 8.55% | [2] 1.75% | [3] -0.9% | [4] 8.85% | [5] 7.35% | [6] -5.75%

CNCc1cccc(OC)c1OC
inactive: [1] -1.05% | [2] -5.4% | [3] -2.35% | [4] -0.6% | [5] 16.2% | [6] -2.7%

COCCN(C(=O)c1ccccc1)C1CCC2(SCCS2)c2[nH]c3ccccc3c21 (stereo unspecified)
inactive: [1] 16.1% | [2] 14.6% | [3] 3.75% | [4] -35.2% | [5] -1.75% | [6] 41%

Nc1n[nH]c(=S)s1
inactive: [1] 6.8% | [2] -12.1% | [3] 7.35% | [4] -8.7% | [5] -12.3% | [6] 3.55%

CC(C(=O)O)C(=O)NNc1ccccc1 (stereo unspecified)
inactive: [1] 7.8% | [2] -17.9% | [3] -6.7% | [4] 8.4% | [5] -2.1% | [6] -16.4%

CN1CC(c2ccccc2)=Cc2c1ccc(N)c2N=N
inactive: [1] -13.3% | [2] -29.2% | [3] -0.3% | [4] 15.6% | [5] 12.8% | [6] 0.15%

NC(=O)/C=C/c1cccnc1
inactive: [1] 4.6% | [2] -0.65% | [3] -7.75% | [4] -34.1% | [5] 11% | [6] 13%

CC1(C)N=C(/C(Cl)=[N+](/[O-])C(=O)c2ccc(F)cc2)C(C)(C)N1O
inactive: [1] -15.5% | [2] -35.3% | [3] -27.2% | [4] 16.7% | [5] -25.8% | [6] -25.9%

CC(C)(C)c1ccc(O)c(C(O)c2ccncc2)c1 (stereo unspecified)
inactive: [1] 7.3% | [2] -12.4% | [3] 9.15% | [4] -6.75% | [5] 1.6% | [6] 16.6%

CN(C)CC1CCCC/C1=N/O (stereo unspecified)
inactive: [1] 0.5% | [2] -6.75% | [3] -9.4% | [4] -17.5% | [5] 2.55% | [6] -5.15%

CC1CC2=C(C(=O)c3ccccc3C2=O)C(C)O1 (stereo unspecified)
inactive: [1] 3.15% | [2] -29.5% | [3] -4.4% | [4] -31.7% | [5] 41.5% | [6] 9.1%

CC(=O)OC1Cc2ccccc2C1OC(C)=O (stereo unspecified)
inactive: [1] -1.9% | [2] 9.4% | [3] -8.8% | [4] -9.8% | [5] -19.4% | [6] 7.1%
